Results reported in PubChem BioAssay (NCATS).
Records with an inconclusive call do not appear. Activity calls are given as the source filed them. The call rests on the fitted dose curve; in most records, active means well fitted curve in the direction sought with a large enough effect; inconclusive means small, poorly fitted or top-dose-only effect, or another doubt; inactive means no such curve, though single readings can be large; an effect the other way counts as inactive or inconclusive.

How the values were obtained:
Es-2 = assay: Primary qHTS to identify gynecologic anti-cancer compounds using libraries of approved drugs and bioactive compounds (AID 1345084); details: Gynecologic cancer cell panel viability, ATPlite luminescence, 48 h; series mostly up to 57.5 µM; further: nearly all actives have a fitted effect of over 55% in size; further: potency means the concentration at half of the fitted maximal effect
Outline: (§1)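 In this quantitative HTS, cell killing is estimated from loss of ATP-dependent luciferase light. Cells see five compound concentrations over a 48 h exposure.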

HeLa = assay: as above; details: Gynecologic cancer cell panel viability, ATPlite luminescence, 48 h; series mostly up to 57.5 µM
Outline: as §1

Hek293T = assay: as above; details: Gynecologic cancer cell panel viability, ATPlite luminescence, 48 h, control line for the selectivity index; series mostly up to 57.5 µM
Outline: as §1

JEG-3 = assay: as above; details: Gynecologic cancer cell panel viability, ATPlite luminescence, 48 h; series mostly up to 57.5 µM
Outline: as §1

OV90 = assay: as above; details: Gynecologic cancer cell panel viability, ATPlite luminescence, 48 h; series mostly up to 57.5 µM
Outline: as §1

PA-1 = assay: as above; details: Gynecologic cancer cell panel viability, ATPlite luminescence, 48 h; series mostly up to 57.5 µM
Outline: as §1

Tov-21-G = assay: as above; details: Gynecologic cancer cell panel viability, ATPlite luminescence, 48 h; series mostly up to 57.5 µM
Outline: as §1

Tov112D = assay: as above; details: Gynecologic cancer cell panel viability, ATPlite luminescence, 48 h; series mostly up to 57.5 µM
Outline: as §1

SKOV3 = assay: as above; details: Gynecologic cancer cell panel viability, ATPlite luminescence, 48 h; series mostly up to 57.5 µM
Outline: as §1

[1] = qHTS assay to identify inhibitors of the type 1 interferon - major histocompatibility complex class I in skeletal muscle: Counter screen cell viability and HiBit confirmation (AID 1347412); details: iHSKM muscle cells + IFN-b, HiBiT or CellTiter-Glo, 24 h; for activity change, negative = inhibition: at 45.9 µM (top of the series); further: potency means the concentration at half of the fitted maximal effect; on all read-outs here: nearly all actives have a fitted effect of over 60% in size
Outline: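 Luminescence read-out: Nano-Glo HiBiT lytic signal from C-terminally HiBiT-tagged HLA-B in CRISPR-edited human myoblasts, plus CellTiter Glo ATP as viability counter screen. IFN-beta 4.0 ng/ml; 24 hrs treatment at 37 C, 5% CO2.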

[2] = Drug repurposing screens with cells derived from glioblastoma tumor samples (AID 1345199); details: GBM patient neurospheres viability, ATP luminescence, 48 h; further: nearly all actives have a fitted effect of over 40% in size
Outline: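 Four patient lines of CD133+ GBM neurospheres were screened at several concentrations; hits were retested in those lines plus three slower-growing GBM lines, using 48-hour treatment and ATP-based viability.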
On the % scale 0 is the no-effect control and ±100 the full control effect.

Cc1nc(C(=O)NCC(=O)O)c(O)c2ccc(Oc3ccccc3)cc12
inactive: Potency (Es-2) | Potency (HeLa) | Potency (Hek293T) | Potency (JEG-3) | Potency (OV90) | Potency (PA-1) | Potency (Tov-21-G) | Potency (Tov112D)

O=C(Nc1ccc(OC(F)(F)F)cc1)c1sccc1NCc1ccnc2ccccc12
inactive: Potency (Es-2) | Potency (HeLa) | Potency (Hek293T) | Potency (JEG-3) | Potency (SKOV3) | Potency (Tov-21-G) | Potency (Tov112D)

Cc1ccc2c(c1)C(=O)[C@]1(O)CCN(c3ccccc3)C1=N2
inactive: Potency (Es-2) | Potency (HeLa) | Potency (Hek293T) | Potency (JEG-3) | Potency (OV90) | Potency (PA-1) | Potency (SKOV3) | Potency (Tov112D)

NS(=O)(=O)c1ccc(Nc2nc(OCC3CCCCC3)c3[nH]cnc3n2)cc1
inactive: Potency (Es-2) | Potency (HeLa) | Potency (Hek293T) | Potency (JEG-3) | Potency (OV90) | Potency (PA-1) | Potency (Tov112D) | activity change, negative = inhibition ([1]; Viability) -13.9%
active: Potency (Tov-21-G) 15.8 µM

Cc1cnc(CNC(=O)c2c(=O)c3ccc(N4CCCN(C)CC4)nc3n3c2sc2ccccc23)cn1
inactive: activity change, negative = cytotoxicity (Es-2) -19% [at 11.6 µM] | activity change, negative = cytotoxicity (HeLa) -13.6% [at 11.6 µM] | activity change, negative = cytotoxicity (Hek293T) -21% [at 11.6 µM] | activity change, negative = cytotoxicity (JEG-3) -3.1% [at 11.6 µM] | activity change, negative = cytotoxicity (OV90) 10.5% [at 11.6 µM] | activity change, negative = cytotoxicity (SKOV3) -5.43% [at 11.6 µM] | activity change, negative = cytotoxicity (Tov-21-G) -27.4% [at 11.6 µM] | activity change, negative = cytotoxicity (Tov112D) -20.9% [at 11.6 µM]

CCc1cccc(CC)c1NC(=O)N1Cc2[nH]nc(NC(=O)c3ccc(N4CCN(C)CC4)cc3)c2C1
inactive: Potency (Es-2) | Potency (Hek293T) | Potency (JEG-3) | Potency (OV90) | Potency (SKOV3)
active: Potency (HeLa) 3.16 µM | Potency (Tov-21-G) 12.6 µM

Cn1c(=O)c(-c2c(Cl)cccc2Cl)cc2cnc(Nc3cccc(C(=O)O)c3)nc21
inactive: Potency (Es-2) | Potency (HeLa) | Potency (Hek293T) | Potency (JEG-3) | Potency (OV90) | Potency (PA-1) | Potency (Tov112D)

CC1(COc2ccc3c(c2)ncn3-c2ccc3cccc(N4CCC(N)CC4)c3n2)COC1
active: Potency (Es-2) 28.2 µM | Potency (HeLa) 20 µM | Potency (Hek293T) 20 µM | Potency (PA-1) 8.91 µM | Potency ([1]; HiBiT) 3.52 µM | Potency ([1]; Viability) 27.9 µM

COc1ccc(-c2nc3ccc(C4=NNC(=O)CC4C)cc3[nH]2)cc1 (stereo not drawn)
active: Potency (SKOV3) 35.5 µM
inactive: Potency (Es-2) | Potency (Hek293T) | Potency (JEG-3) | Potency (OV90)

NC1(C(=O)N[C@@H](CCO)c2ccc(Cl)cc2)CCN(c2ncnc3[nH]ccc23)CC1
active: Potency (Tov-21-G) 0.794 µM
inactive: Potency (Es-2) | Potency (HeLa) | Potency (OV90) | Potency (Tov112D) | activity change, negative = inhibition ([1]; Viability) -19.1%

COc1ccc(-c2cc3nccn3c(Nc3ncccc3C(N)=O)n2)cc1OC
active: Potency (PA-1) 3.55 µM | Potency ([1]; HiBiT) 7.87 µM
inactive: Potency (Es-2) | Potency (Hek293T) | Potency (OV90) | Potency (Tov112D) | activity change, negative = inhibition ([1]; Viability) -22.4%

COc1ccc(-c2ccc3ncc4c(c3c2)n(-c2ccc(N3CCNCC3)c(C(F)(F)F)c2)c(=O)n4C)cn1
active: Potency (HeLa) 1.12 µM | Potency (OV90) 31.6 µM | Potency (PA-1) 0.316 µM | Potency (Tov-21-G) 35.5 µM | Potency (Tov112D) 15.8 µM | Potency ([1]; Viability) 4.43 µM

Cc1ccc2c(c1)c1c(n2CCc2ccc(C)nc2)CCN(C)C1
inactive: Potency (HeLa) | Potency (JEG-3) | Potency (OV90)

CC(C)(C)c1nc(-c2cccc(NS(=O)(=O)c3c(F)cccc3F)c2F)c(-c2ccnc(N)n2)s1
inactive: Potency (HeLa) | Potency (Hek293T) | Potency (JEG-3) | Potency (OV90) | Potency (PA-1) | Potency (Tov112D) | activity change, negative = inhibition ([1]; Viability) 12.8%

CC(C)CNc1ccnc(NCc2csc(-c3ccccc3)n2)n1
inactive: Potency (HeLa) | Potency (JEG-3) | activity change, negative = inhibition ([1]; Viability) -28.7%
active: Potency (Es-2) 22.4 µM | Potency (PA-1) 12.6 µM | Potency (SKOV3) 11.2 µM

CN1c2ccccc2C(=O)N2CCc3c([nH]c4ccccc34)C21 (stereo not drawn)
active: Potency (Es-2) 14.1 µM | Potency (HeLa) 7.94 µM | Potency (JEG-3) 3.98 µM | Potency (PA-1) 7.08 µM | Potency (Tov-21-G) 8.91 µM | Potency (Tov112D) 3.55 µM

N#CC1(c2cccc(C(=O)Nc3cc(Oc4ccc5nc(NC(=O)C6CC6)sc5n4)ccc3F)c2Cl)CC1
active: Potency (PA-1) 10 µM | Potency (SKOV3) 20 µM | Potency (Tov-21-G) 3.98 µM | Potency (Tov112D) 5.62 µM
inactive: Potency (HeLa) | Potency (JEG-3)

O=C(Nc1cccc2c(=O)cc(-c3nn[nH]n3)oc12)c1ccc(OCCCCc2ccccc2)cc1
inactive: Potency (HeLa) | Potency (Hek293T) | Potency (JEG-3) | Potency (PA-1) | Potency (SKOV3) | Potency (Tov-21-G) | Potency (Tov112D) | activity, negative = cell killing ([2]; at 45.9 µM (top of the series), tumour line B) 1.64% | activity, negative = cell killing ([2]; at 45.9 µM (top of the series), tumour line D) -5.85% | activity, negative = cell killing ([2]; at 46.1 µM (top of the series), tumour line C) 16%

Cc1csc(-c2nnc(Nc3ccc(Oc4ncccc4-c4ccnc(N)n4)cc3)c3ccccc23)c1
inactive: Potency (HeLa) | Potency (Hek293T) | Potency (JEG-3) | Potency (OV90) | Potency (PA-1) | Potency (Tov-21-G)

C[C@@]1(C(=O)Nc2ccc(F)nc2)CCCN1c1nc(Nc2cc(C3CC3)[nH]n2)c2cccn2n1
inactive: Potency (Es-2) | Potency (JEG-3) | Potency (Tov112D)
active: Potency (HeLa) 3.98 µM | Potency (PA-1) 5.01 µM | Potency (Tov-21-G) 12.6 µM

CNC(=O)c1cc(Oc2ccc(NC(=O)Nc3ccc(Cl)c(C(F)(F)F)c3)c(F)c2)ccn1
inactive: Potency (Es-2) | Potency (HeLa) | Potency (Hek293T) | Potency (PA-1) | Potency (SKOV3) | Potency (Tov-21-G) | Potency (Tov112D) | activity change, negative = inhibition ([1]; HiBiT) -24.1% | activity change, negative = inhibition ([1]; Viability) 2.73%

Cc1cccc2c1CC[C@H](CN1CCC(c3c(Cl)cccc3Cl)CC1)C[C@@H]2O
active: Potency (PA-1) 11.2 µM
inactive: Potency (Es-2) | Potency (OV90) | Potency (Tov-21-G) | Potency (Tov112D)

CNC1CCC(N(Cc2cccc(-c3ccncc3)c2)C(=O)c2sc3ccccc3c2Cl)CC1 (stereo not drawn)
active: Potency (SKOV3) 25.1 µM
inactive: Potency (HeLa) | Potency (Tov-21-G) | Potency (Tov112D)

Fc1ccc(CNc2ncnc3ccc(F)cc23)cc1
inactive: Potency (Es-2) | Potency (HeLa) | Potency (JEG-3) | Potency (Tov-21-G) | Potency (Tov112D) | activity change, negative = inhibition ([1]; Viability) 2.98%

C[C@@H](N)c1ccc(C(=O)Nc2ccnc3[nH]ccc23)cc1
active: Potency (HeLa) 17.8 µM | Potency (Tov-21-G) 31.6 µM | Potency (Tov112D) 25.1 µM
inactive: Potency (JEG-3) | Potency (OV90)

CCN1CCN(c2ccc(Nc3cc(N(C)C(=O)Nc4c(Cl)c(OC)cc(OC)c4Cl)ncn3)cc2)CC1
inactive: Potency (Es-2) | Potency (Hek293T) | Potency (JEG-3) | Potency (OV90) | Potency (PA-1) | Potency (Tov112D)

Cn1cnc(-c2cc3nccc(Oc4ccc(NC(=S)NC(=O)Cc5ccccc5)cc4F)c3s2)c1
inactive: Potency (Es-2) | Potency (Hek293T) | Potency (JEG-3) | Potency (OV90)
